Compound in this assay: C#CCNC(=O)CCSSCCC(=O)NCCc1ccc(C=O)c(C=O)c1
Nature of the assay: lysine labeling ratio R10:1 (500 µM / 50 µM probe), SILAC-ABPP in living cells; higher = lower intrinsic lysine reactivity toward the probe, active = 2 or less. To be noted: HeLa; probe concentrations 500 vs 50 µM. The essentials:
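R, given per lysine, is the filtered median high-probe/low-probe MS1 peptide ratio, with the median then taken across forward and reverse replicates. Cells were living SILAC light and heavy HeLa cells in PBS at room temperature, labelled with 50 µM or 500 µM of an alkyne-tagged, disulfide-linked lysine probe. The ceiling applied is 20.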
Sequence of UniProt Q15149 (Q15149 whole entry): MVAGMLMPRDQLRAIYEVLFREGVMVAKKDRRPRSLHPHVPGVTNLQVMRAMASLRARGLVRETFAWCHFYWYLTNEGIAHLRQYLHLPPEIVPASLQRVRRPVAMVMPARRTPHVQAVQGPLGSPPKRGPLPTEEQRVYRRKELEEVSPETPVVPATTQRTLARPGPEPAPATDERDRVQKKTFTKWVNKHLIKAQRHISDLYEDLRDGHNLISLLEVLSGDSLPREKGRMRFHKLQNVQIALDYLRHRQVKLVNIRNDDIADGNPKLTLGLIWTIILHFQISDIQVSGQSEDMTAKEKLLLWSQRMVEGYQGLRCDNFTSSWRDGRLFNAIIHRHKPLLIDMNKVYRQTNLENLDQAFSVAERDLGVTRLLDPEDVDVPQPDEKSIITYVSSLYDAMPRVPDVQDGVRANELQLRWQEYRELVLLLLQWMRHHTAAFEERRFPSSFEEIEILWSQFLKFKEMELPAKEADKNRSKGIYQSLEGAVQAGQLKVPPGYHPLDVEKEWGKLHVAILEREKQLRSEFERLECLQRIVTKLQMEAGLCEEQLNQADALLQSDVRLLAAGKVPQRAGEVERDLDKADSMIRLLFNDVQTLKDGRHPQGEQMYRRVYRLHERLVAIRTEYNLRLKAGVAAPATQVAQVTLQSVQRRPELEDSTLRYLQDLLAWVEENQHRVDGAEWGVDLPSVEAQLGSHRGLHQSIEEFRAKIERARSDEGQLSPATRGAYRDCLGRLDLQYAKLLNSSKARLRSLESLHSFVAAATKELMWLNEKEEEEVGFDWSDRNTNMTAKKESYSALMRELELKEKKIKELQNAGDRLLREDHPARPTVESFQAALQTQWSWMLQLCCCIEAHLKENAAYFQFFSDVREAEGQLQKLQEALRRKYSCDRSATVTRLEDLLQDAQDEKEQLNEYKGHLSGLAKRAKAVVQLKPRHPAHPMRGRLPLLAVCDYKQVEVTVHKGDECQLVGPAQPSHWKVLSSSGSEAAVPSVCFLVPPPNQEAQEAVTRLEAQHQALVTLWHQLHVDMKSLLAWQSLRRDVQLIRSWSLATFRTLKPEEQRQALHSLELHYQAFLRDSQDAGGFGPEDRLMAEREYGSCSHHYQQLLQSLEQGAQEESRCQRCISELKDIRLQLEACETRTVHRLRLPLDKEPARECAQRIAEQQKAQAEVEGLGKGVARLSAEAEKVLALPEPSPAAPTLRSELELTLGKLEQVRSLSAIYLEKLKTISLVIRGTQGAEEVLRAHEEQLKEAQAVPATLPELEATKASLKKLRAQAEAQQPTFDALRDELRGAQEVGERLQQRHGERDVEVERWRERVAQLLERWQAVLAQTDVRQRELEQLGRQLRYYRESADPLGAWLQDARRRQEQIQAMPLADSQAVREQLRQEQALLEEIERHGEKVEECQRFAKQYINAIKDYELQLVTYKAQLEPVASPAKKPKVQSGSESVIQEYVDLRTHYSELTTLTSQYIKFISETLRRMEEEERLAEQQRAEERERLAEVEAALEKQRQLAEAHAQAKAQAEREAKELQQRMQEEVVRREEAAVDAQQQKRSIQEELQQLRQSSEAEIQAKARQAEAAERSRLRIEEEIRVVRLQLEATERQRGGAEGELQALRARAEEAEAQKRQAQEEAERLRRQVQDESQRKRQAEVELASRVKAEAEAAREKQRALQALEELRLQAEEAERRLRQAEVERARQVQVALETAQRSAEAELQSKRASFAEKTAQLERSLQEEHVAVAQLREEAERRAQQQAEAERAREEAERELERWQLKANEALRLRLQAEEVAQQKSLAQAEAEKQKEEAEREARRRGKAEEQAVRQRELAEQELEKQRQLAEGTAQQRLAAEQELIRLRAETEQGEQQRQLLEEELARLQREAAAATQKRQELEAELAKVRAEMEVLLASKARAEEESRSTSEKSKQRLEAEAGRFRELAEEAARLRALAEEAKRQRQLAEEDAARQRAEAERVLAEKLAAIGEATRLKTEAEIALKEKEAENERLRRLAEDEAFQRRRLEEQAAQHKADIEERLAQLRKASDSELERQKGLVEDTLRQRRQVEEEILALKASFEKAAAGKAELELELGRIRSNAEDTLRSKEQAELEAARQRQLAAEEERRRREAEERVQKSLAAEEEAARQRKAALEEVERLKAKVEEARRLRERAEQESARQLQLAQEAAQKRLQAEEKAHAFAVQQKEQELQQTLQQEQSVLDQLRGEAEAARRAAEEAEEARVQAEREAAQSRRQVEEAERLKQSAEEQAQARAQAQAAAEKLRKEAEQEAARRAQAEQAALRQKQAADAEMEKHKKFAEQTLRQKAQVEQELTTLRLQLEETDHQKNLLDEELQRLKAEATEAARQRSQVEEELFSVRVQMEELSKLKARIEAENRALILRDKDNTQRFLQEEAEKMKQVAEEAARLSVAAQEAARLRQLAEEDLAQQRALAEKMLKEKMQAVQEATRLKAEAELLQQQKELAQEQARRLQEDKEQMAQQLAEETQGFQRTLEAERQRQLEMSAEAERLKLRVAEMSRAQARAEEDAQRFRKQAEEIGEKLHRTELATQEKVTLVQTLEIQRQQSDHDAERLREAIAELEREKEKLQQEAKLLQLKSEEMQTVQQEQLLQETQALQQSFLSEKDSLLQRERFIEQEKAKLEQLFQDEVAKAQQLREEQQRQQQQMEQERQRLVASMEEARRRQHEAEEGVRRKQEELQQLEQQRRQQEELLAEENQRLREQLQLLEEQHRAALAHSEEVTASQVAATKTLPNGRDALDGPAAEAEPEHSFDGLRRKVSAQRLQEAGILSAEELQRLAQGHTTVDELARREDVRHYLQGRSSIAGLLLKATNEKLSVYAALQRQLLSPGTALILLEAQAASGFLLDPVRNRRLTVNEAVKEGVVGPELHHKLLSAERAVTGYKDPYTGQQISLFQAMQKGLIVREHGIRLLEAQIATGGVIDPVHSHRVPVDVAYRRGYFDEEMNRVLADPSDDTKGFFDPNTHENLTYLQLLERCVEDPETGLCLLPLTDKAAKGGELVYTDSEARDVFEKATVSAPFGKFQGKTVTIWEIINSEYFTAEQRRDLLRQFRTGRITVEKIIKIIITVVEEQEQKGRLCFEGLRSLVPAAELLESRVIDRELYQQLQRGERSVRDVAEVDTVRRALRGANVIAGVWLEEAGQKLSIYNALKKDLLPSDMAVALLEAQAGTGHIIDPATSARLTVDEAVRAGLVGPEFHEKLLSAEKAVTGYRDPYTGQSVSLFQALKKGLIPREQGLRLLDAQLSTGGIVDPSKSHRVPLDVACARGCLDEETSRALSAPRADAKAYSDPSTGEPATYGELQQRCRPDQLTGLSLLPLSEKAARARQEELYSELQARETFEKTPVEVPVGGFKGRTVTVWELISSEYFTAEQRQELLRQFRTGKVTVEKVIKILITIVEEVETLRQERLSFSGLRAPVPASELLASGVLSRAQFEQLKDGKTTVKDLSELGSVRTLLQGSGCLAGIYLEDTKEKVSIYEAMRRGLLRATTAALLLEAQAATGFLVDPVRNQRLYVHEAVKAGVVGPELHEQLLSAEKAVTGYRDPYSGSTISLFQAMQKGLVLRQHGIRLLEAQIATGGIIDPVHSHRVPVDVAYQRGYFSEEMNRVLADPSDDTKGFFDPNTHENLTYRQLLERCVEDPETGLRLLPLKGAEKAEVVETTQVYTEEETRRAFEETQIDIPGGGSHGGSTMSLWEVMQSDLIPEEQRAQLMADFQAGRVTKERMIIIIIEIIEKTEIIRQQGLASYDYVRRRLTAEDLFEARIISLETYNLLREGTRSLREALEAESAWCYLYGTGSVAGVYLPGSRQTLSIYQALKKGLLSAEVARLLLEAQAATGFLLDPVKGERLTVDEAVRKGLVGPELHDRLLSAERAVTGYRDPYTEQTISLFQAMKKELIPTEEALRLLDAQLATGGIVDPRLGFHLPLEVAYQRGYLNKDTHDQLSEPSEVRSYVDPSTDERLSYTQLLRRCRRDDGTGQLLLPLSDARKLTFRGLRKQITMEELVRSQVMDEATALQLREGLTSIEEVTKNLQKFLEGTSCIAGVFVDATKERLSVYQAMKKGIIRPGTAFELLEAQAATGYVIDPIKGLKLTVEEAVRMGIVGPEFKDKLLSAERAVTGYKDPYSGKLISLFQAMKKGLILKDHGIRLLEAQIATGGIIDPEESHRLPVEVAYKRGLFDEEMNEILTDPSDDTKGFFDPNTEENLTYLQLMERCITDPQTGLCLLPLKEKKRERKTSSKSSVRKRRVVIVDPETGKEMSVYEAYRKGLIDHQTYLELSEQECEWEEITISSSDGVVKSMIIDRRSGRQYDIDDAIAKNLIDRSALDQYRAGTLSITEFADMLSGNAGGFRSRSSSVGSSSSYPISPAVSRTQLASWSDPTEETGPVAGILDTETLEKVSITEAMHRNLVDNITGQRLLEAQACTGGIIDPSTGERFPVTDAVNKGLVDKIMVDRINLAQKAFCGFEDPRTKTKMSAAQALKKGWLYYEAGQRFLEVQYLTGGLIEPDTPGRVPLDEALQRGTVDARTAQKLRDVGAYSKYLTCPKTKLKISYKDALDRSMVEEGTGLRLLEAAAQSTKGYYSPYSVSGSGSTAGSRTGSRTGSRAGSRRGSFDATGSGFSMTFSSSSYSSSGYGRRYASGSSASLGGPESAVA
Sequence of UniProt P14868 (P14868 whole entry): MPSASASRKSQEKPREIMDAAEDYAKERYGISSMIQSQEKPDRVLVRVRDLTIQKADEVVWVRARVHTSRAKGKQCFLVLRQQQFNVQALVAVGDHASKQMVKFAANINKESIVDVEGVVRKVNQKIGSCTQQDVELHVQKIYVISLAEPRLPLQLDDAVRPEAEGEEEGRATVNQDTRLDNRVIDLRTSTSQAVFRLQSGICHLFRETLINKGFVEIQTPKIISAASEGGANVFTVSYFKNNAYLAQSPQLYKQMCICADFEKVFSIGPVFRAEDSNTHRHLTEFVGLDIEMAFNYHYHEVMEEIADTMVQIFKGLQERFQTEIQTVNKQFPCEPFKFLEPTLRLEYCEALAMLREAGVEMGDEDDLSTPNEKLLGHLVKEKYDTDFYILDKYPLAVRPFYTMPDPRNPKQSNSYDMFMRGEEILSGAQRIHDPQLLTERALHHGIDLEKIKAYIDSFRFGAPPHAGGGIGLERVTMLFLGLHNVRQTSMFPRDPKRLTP
Consider “MET (lysine site: K189) (UniProt P08581)”, for which the “lysine labeling ratio R10:1” value was 3.58 (inactive).

Take “IQGAP1 (lysine site: K1389) (UniProt P46940)”: the “lysine labeling ratio R10:1” value is 5.25 (inactive).

Turning to “CLTC (lysine site: K389) (UniProt Q00610)”, the “lysine labeling ratio R10:1” value was 5.78 (inactive).

Take “CFL1 (lysine site: K144) (UniProt P23528)”: the “lysine labeling ratio R10:1” value is 3.15 (inactive).

As for “NUMA1 (lysine site: K1024) (UniProt Q14980)”, the “lysine labeling ratio R10:1” value was 1.17 (active).

As for “LRPAP1 (lysine site: K65) (UniProt P30533)”, the “lysine labeling ratio R10:1” value was 4.18 (inactive).

In the case of UniProt Q15149 (lysine site: K1528), the “lysine labeling ratio R10:1” value is 1.47 (active).

Take “CCT7 (lysine site: K250) (UniProt Q99832)”: the “lysine labeling ratio R10:1” value is 1.57 (active).

Take “DSG2 (lysine site: K562) (UniProt Q14126)”: the “lysine labeling ratio R10:1” value was 6.57 (inactive).

“STOML2 (lysine site: K254) (UniProt Q9UJZ1)”: the “lysine labeling ratio R10:1” value was 5.22 (inactive).

For the target “PSMA1 (lysine site: K115) (UniProt P25786)”, the “lysine labeling ratio R10:1” value was 4.28 (inactive).

Regarding “FLNA (lysine site: K704) (UniProt P21333)”, the “lysine labeling ratio R10:1” value was 1.61 (active).

Consider UniProt Q15149 (lysine site: K792), for which the “lysine labeling ratio R10:1” value is 1.45 (active).

As for “HNRNPU (lysine site: K609) (UniProt Q00839)”, the “lysine labeling ratio R10:1” value is 1.53 (active).

In the case of UniProt P62249 (lysine site: K60), the “lysine labeling ratio R10:1” value is 4.81 (inactive).

On to “IGF2R (lysine site: K1579) (UniProt P11717)”, for which the “lysine labeling ratio R10:1” value is 0.605 (active).

In the case of “ALCAM (lysine site: K75) (UniProt Q13740)”, the “lysine labeling ratio R10:1” value was 9.89 (inactive).

As to UniProt P61088 (lysine site: K82), the “lysine labeling ratio R10:1” value is 1.19 (active).

For the target UniProt P25705 (lysine site: K161), the “lysine labeling ratio R10:1” value was 3.49 (inactive).

Consider UniProt Q8WXI7 (lysine site: K13384), for which the “lysine labeling ratio R10:1” value is 7.85 (inactive).

On to “PLS3 (lysine site: K346) (UniProt P13797)”, for which the “lysine labeling ratio R10:1” value is 0.842 (active).

With UniProt Q15149 (lysine site: K1833), the “lysine labeling ratio R10:1” value is 2.22 (inactive).

On to “DARS (lysine site: K40) (UniProt P14868)”, for which the “lysine labeling ratio R10:1” value is 2.54 (inactive).

For the target “XRCC6 (lysine site: K129) (UniProt P12956)”, the “lysine labeling ratio R10:1” value was 1.62 (active).

Regarding “TFRC (lysine site: K177) (UniProt P02786)”, the “lysine labeling ratio R10:1” value is 2.39 (inactive).

UniProt Q15149 (lysine site: K1552): the “lysine labeling ratio R10:1” value was 2.31 (inactive).

As to “G6PD (lysine site: K497) (UniProt P11413)”, the “lysine labeling ratio R10:1” value is 3.47 (inactive).

On to “ITGA6 (lysine site: K586) (UniProt P23229)”, for which the “lysine labeling ratio R10:1” value is 12.8 (inactive).

For “IARS (lysine site: K382) (UniProt P41252)”, the “lysine labeling ratio R10:1” value was 3.02 (inactive).

Turning to “FLNA (lysine site: K916) (UniProt P21333)”, the “lysine labeling ratio R10:1” value was 1.76 (active).

On to “ITGA6 (lysine site: K953) (UniProt P23229)”, for which the “lysine labeling ratio R10:1” value was 3.1 (inactive).

In the case of “APOC3 (lysine site: K44) (UniProt P02656)”, the “lysine labeling ratio R10:1” value was 3.68 (inactive).

Take “MSN (lysine site: K538) (UniProt P26038)”: the “lysine labeling ratio R10:1” value is 4.98 (inactive).

With “L1CAM (lysine site: K530) (UniProt P32004)”, the “lysine labeling ratio R10:1” value is 7.51 (inactive).

Take “LRP8 (lysine site: K567) (UniProt Q14114)”: the “lysine labeling ratio R10:1” value was 1.53 (active).

On to “CAPZA1 (lysine site: K19) (UniProt P52907)”, for which the “lysine labeling ratio R10:1” value was 2.43 (inactive).

UniProt P14618 (lysine site: K367): the “lysine labeling ratio R10:1” value was 3.33 (inactive).

For the target “SPTBN1 (lysine site: K1815) (UniProt Q01082)”, the “lysine labeling ratio R10:1” value is 2.56 (inactive).

In the case of “LAMB1 (lysine site: K184) (UniProt P07942)”, the “lysine labeling ratio R10:1” value was 1.21 (active).

Regarding “CLTC (lysine site: K1516) (UniProt Q00610)”, the “lysine labeling ratio R10:1” value is 1.45 (active).

(Values after the supplement of paper PMC11001985.)
